According to ChEMBL document CHEMBL3988442, “University of Dundee, Small-Polar-MMV Screening Library” (2021):
Among all 48,000 compounds or so, about 13,000 (27%) showed an effect of 50% or more. The list shows a part of the results.

The compounds below were run on Wolbachia pipientis (assay: Anti-Wolbachia Cell-Based Screen). Conditions: 5 µM.
Type: functional
Design: scale not given: in the data most compounds retested in dose-response had high values

Compound	Percent Effect [%]
CC(C)NC(=O)N1CCC2(CC1)NC(=O)[C@H]1CN(C(=O)N(C)C)C[C@H]12	-13.82
CCc1nc(C)c(C(=O)N2CCCC(c3noc(C)n3)C2)s1 (stereo unspecified)	-3.627
O=C1CCC2(CCCN(c3ncc(F)cn3)CC2)N1CC1CC1 (stereo unspecified)	-5.991
COCc1cc(N(C)Cc2ccccn2)nc(C(C)(C)C)n1	-4.697
CCOC(=O)[C@@H]1[C@@H](OC)C(=O)N(C)C12CCN(C(=O)C(CC)CC)CC2	108.6
Cc1ccc(C)c(C(C(=O)O)N2CCCN(Cc3ccccn3)CC2)c1 (stereo unspecified)	19.25
CCCC(C)CS(=O)(=O)NCc1cccnc1N(C)C (stereo unspecified)	13.21
Cc1cccc(CN2C[C@@H]3[C@@H](C(=O)NCC(C)C)CCS(=O)(=O)[C@@H]3C2)c1.O=C(O)C(F)(F)F	114
CN1CCCN(C(=O)c2cccc(S(=O)(=O)NCC3(C)COC3)c2)CC1	-12.18
O=C(O)C(F)(F)F.O=C([C@H]1C[C@@H]2CCN(C3CCOCC3)C[C@H]2O1)N1CCCC1	103.9
COc1cccc(O)c1CN1CCCC(Nc2cccc(F)c2)C1 (stereo unspecified)	-13.27
CC(C)Cc1noc(CN2CCN(C(=O)c3cccc(F)c3)CC2)n1	1.261
CCn1c(N)nc2cc(C(=O)N3Cc4ccccc4C3)cnc21	-3.386
COc1ccc(CN2CC(=O)N(c3ccc(C)cc3)CC2C)cc1O (stereo unspecified)	-1.266
Cn1cc(NC(=O)Nc2ccccn2)cc(Cl)c1=O	10.33
CC1=Nc2c(c(O)nn2C(C)C)C(c2cn(C)nc2C)S1 (stereo unspecified)	105.3
C1CC(N2C[C@@H]3COC[C@]3(COCC3CCOCC3)C2)C1.O=C(O)C(F)(F)F	101.5
O=C(Nc1cn[nH]c1)N(CCCO)C1CCc2ccccc21 (stereo unspecified)	-15.52
O=C(c1cn2cc(Cl)ccc2n1)N1CCC(CCn2cccn2)CC1	2.946
CC1=N[C@@]2(CC[C@@H]3CN(C(=O)NC(C)C)C[C@@H]32)C(=O)N1CC1CC1	1.3
O=C(C1CCC1)N1CCC2(COCc3cnc(N4CCOCC4)nc32)C1 (stereo unspecified)	-15.94
COc1ccccc1OC1CCN(C(=O)c2c[nH]c(=O)[nH]c2=O)CC1	-1.274

Compound	Percent Effect [%]
CCOCCCNC(=O)Nc1ccc(F)c(C(N)=O)c1	144.9
Cc1nn(C)c(Cl)c1C1CCCN1C(=O)c1ccc[nH]1 (stereo unspecified)	99.71
CCc1nccn1C1CCCN(C(=O)c2ccc3nncn3c2)C1 (stereo unspecified)	-7.143
Nc1nccnc1C(=O)N1CCN(CCOc2ccccc2)CC1	-15.87
CNC(=O)[C@H]1C[C@H]2OCC[C@H]2N(CC2CCOCC2)C1.O=C(O)C(F)(F)F	-4.721
c1ccc2c(Cc3nnc([C@H]4CCNC4)o3)c[nH]c2c1	-7.413
CCC(NC(=O)NCc1nncn1CC)c1ccc(OC)cc1 (stereo unspecified)	-10.18
CS(=O)(=O)N1CC[C@H]2OCC[C@@]2(C(=O)NCC2CC2)C1	83.9
O=C(CNC1CCc2ncnn2C1)N(Cc1cccs1)C1CC1 (stereo unspecified)	0.7257
CCc1ncc(C(=O)N(C)CC2Cc3ccccc3O2)cn1 (stereo unspecified)	-1.94
Cc1cc(C2CCCN2Cc2cc(-c3ccco3)on2)on1 (stereo unspecified)	-89.63
Cn1ccnc1SCCNC(=O)c1cc(S(N)(=O)=O)ccc1F	-8.563
O=C(O)c1ccc(S(=O)(=O)Nc2ccccc2F)c(F)c1	-2.05
COCC(=O)N1CCC(Cc2nccnc2-c2c(C)n[nH]c2C)C1 (stereo unspecified)	109.3
CC1CCc2nc(O)c(C(=O)NCc3ccccn3)cc2C1 (stereo unspecified)	0.7211
CCN(CC1=CCN(C)CC1)C(=O)CCOC	97.45
O=C(C1CN(CC2CCOCC2)CC12CCOCC2)N1CCCC1.O=C(O)C(F)(F)F (stereo unspecified)	0.226
Cc1nc(-c2ccccc2C)n(CC(=O)NC(C)C)n1	-16.1
COc1ccccc1CNC(=O)N1CCCC(NS(C)(=O)=O)C1 (stereo unspecified)	10.46
Cn1cncc1CN1CC[C@](C)(O)[C@@H](Oc2cccc(F)c2)C1	104.7
CCN(CC)CC(=O)N1CCCCC1c1nc(C)cs1 (stereo unspecified)	131.2
CCC(CC)C(=O)N1CCC2(C1)CN(c1ccccc1)C(=O)CN2C.O=C(O)C(F)(F)F (stereo unspecified)	-2.96

Compound	Percent Effect [%]
CC(C)CN1C(=O)CO[C@@H]2CN(C(=O)CC(F)(F)F)C[C@H]21	-4.787
Cc1nc(C2CCN(S(=O)(=O)c3ccc4c(c3)CCC4)CC2)n[nH]1	-1.341
CCn1cnnc1CNC(=O)N1CCCN(C(C)=O)CC1	-5.792
CN(C)S(=O)(=O)N1CC(c2ccnc(Nc3ccccn3)n2)C1	81.46
Cc1ncc(-c2ccnc(SCCN(C)C)n2)c(-c2ccco2)n1	91.76
COCCCOc1ccc(C(=O)N(Cc2cnn(C)c2)C(C)C)cn1	5.983
CS(=O)(=O)NC[C@]12COC[C@H]1CN(C(=O)CC1CCCC1)C2	102.4
COC(=O)c1ccc(C(=O)N2CCCC(Nc3ccc(F)cc3)C2)cc1 (stereo unspecified)	-50.64
CSCC(C)(O)CNC(=O)c1ccc(Br)cc1C (stereo unspecified)	6.824
NC(=O)c1cc2c(nc1CC1CCCCO1)CCC2 (stereo unspecified)	-20.91
CC(NC(=O)NCc1ccccn1)c1ccc2c(c1)CCC(=O)N2 (stereo unspecified)	101
COC[C@@H]1CCC[C@@]12CN(C(=O)C1CCOCC1)CCO2	108.7
COCCN1C(=O)CC[C@]12CC[C@@H](NCc1cccc(C)n1)CC2.O=C(O)C(F)(F)F	-11.86
O=C(COCC(F)(F)F)Nc1nncs1	9.109
COCCNC(=O)NC1(c2nc(-c3ccncc3)no2)CCCCC1	-5.967
Cc1nnc([C@@]23CCO[C@@H]2CCN(Cc2ccc4c(c2)OCO4)C3)o1	107.4
Cc1csc(C(=O)N2CCC3(CC(N(C)c4ccncn4)C3)C2)c1 (stereo unspecified)	119.5
CC(C)(C)c1cn(CC2CCCN(c3cnc4ccccc4n3)C2)nn1 (stereo unspecified)	0.2574
Cc1ccc2c(c1)c(CNC(=O)C1CCN(C(=O)C3CC3)CC1)nn2C	-8.87
Cc1noc([C@@H]2CCCN2C(=O)C2CCN(CC(N)=O)CC2)n1	1.357
Cc1ccc(S(=O)(=O)N2CC(C)Oc3ncccc32)c(F)c1 (stereo unspecified)	-7.297
COCC1CN(C(=O)Nc2cc(C(F)(F)F)ccc2F)CCO1 (stereo unspecified)	-13.47
